MEX-5 binding: MEX-5 zinc finger RNA-binding disruptors – biochemical, C. elegans, fluorescence polarization, MLPCN library, primary screen; Zinc finger protein mex-5 (Caenorhabditis elegans), Q9XUB2; MEX-5/FITC-TCR2 RNA binding; stronger effect = lower value; activity score (negative = inhibition of binding), % at 10 µM; 300,000 compounds, 0.38% hits;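 active means inhibition past about -25% in most replicates, and total fluorescence under double the plate's negative control median, limit read from the data; inconclusive means replicates evenly split on the limit, or fluorescence at least double controls; inactive means too little inhibition in most replicates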;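 further: 0% = DMSO and -100% = 5 µM competing unlabeled TCR2 RNA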
eLon inh: inhibitors of E. coli Lon protease, primary screen, biochemical, fluorescence polarization; P0A9M0; purified E. coli Lon protease; inhibition, % at 7.94 µM; 360,000 compounds, 0.42% hits; AID 602123, 2011; in the data active means inhibition above about 13%, passing the limit was not always enough;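 further: 0% = enzyme with probe and DMSO and 100% = no enzyme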
GLD-1 RNA inh: GLD-1/TGE RNA complex disruptors, primary screen, biochemical, fluorescence polarization; Female germline-specific tumor suppressor gld-1 (Caenorhabditis elegans), Q17339; purified GLD-1 + fluorescein TGE RNA; inhibition, % at 5.96 µM; 320,000 compounds, 0.44% hits; AID 2280, 2010;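 active means percent inhibition above a per-plate cutoff, the plate mean of test compounds plus 3 SD, cut at about 30% in these data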;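 further: 0% = DMSO wells with GLD-1 and probe and 100% = wells lacking GLD-1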
EBV gp42 inh: Epstein-Barr virus gp42 inhibitors, primary screen, biochemical, uHTS, fluorescence polarization; Glycoprotein 42 (Epstein-Barr virus (strain AG876)), Q1HVG2; Fluorescence polarization binding assay, mP read-out; inhibition, % (tested at 21.74 µM); 220,000 compounds, 0.42% hits; AID 1085, 2008; in the data active means inhibition above about 50%
Target sequence (Q1HVG2 whole entry, looked up): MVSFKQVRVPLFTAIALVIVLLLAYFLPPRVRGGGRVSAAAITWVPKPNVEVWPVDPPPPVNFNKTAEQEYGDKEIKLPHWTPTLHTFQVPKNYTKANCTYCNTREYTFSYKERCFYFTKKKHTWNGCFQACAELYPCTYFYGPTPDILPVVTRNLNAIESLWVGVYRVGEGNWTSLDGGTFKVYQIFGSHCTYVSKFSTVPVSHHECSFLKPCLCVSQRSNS
BCLXL inh: inhibitors of human Bcl-xL, primary screen, biochemical, fluorescence polarization, HTS. Bcl-2-like protein 1 (Homo sapiens), Q07817. GST-Bcl-xL / FITC-Bim BH3 peptide fluorescence polarization. inhibition, % at 10.9 µM. 320,000 compounds, 0.7% hits;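 active means inhibition above the mean of all tested compounds plus 3 SD, cutoff set per campaign, cut at about 30% in these data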;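 further: 0% = DMSO wells and 100% = unlabeled Bim-BH3 peptide competitor; inhibitors lower millipolarization by displacing the labeled peptide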
Target sequence (Q07817 whole entry, looked up): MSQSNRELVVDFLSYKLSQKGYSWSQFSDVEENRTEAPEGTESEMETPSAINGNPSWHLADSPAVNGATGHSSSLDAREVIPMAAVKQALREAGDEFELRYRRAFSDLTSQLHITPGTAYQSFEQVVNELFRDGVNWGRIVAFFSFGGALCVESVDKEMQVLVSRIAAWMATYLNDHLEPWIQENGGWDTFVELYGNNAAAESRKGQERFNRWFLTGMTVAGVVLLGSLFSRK
An asterisk follows results filed as active; i = inactive; ? = inconclusive; . = no result shown; + = active, no number. Only some compounds are listed: those with a hit (about 1.3% of all), similar ones and a draw of the others.

SMILES | MEX-5 binding | eLon inh | GLD-1 RNA inh | EBV gp42 inh | BCLXL inh
Oc1ccc(Nc2nc(-c3ccc4ccccc4c3)cs2)cc1 | -1 | 5 | 6 | -4 | 3
CCN(CC)c1cc(C)c2cc(NC(=O)CNC(C)=O)ccc2n1 | -2 | 2 | 6 | . | 0
Cc1ccc(NCc2ccc(C)s2)cc1 | -5 | . | -7 | . | 1
Cc1ccc(S(=O)(=O)NNC(=O)C(=O)NNc2ccccn2)cc1 | -9 | -2 | 2 | -7 | 5
CC1CN(C(=O)C2CCCC2)C(C)CN1C(=O)C1CCCC1 (stereo unspecified) | -1 | 3 | 2 | -17 | 1
Cn1c(SCC(N)=O)nnc1-c1ccc(C(C)(C)C)cc1 | 3 | 6 | -1 | -3 | -14
Cc1ccc2[nH]c(=O)c(C(c3nnnn3CC3CCCO3)N3CCCc4ccccc43)cc2c1 (stereo unspecified) | 1 | -6 | 12 | -9 | 42*
O=C(C1=NN(c2ccccc2)C2C(=O)N(c3ccccc3Cl)C(=O)C12)c1ccccc1 (stereo unspecified) | -28* | -22 | -4 | 53* | 12
CCn1c2ccccc2c(=O)c2ccccc21 | -28* | 2 | 8 | -19 | -17
COC(=O)/C=C1\N/C(=N/c2nc(C)c3cc(OC)ccc3n2)NC1=O | 0 | -2 | 4 | . | 48*
CCCCSCCCNC(=O)CS(=O)Cc1nc(-c2cccc(C)c2)oc1C (stereo unspecified) | 0 | 0 | 4 | -15 | 45*
O=C(Nc1ccccn1)C(=O)Nc1ccccn1 | 0 | -2 | 0 | -9 | 4
Cc1ccccc1C(=O)NCC(=O)OC(C)C(=O)NCc1ccco1 (stereo unspecified) | 0 | 11 | 6 | . | 7
COc1cccc2sc3ccc(NCCC4CCCN4C)cc3c(=O)c12 (stereo unspecified) | -3 | 6 | 36* | . | 33*
Cc1ccc[n+](-c2[nH]c(=O)sc2/C=N/N=C(\[O-])CCn2c3ccccc3c3ccccc32)c1 | 1 | 9 | 12 | 5 | 14
Cc1cc([N+](=O)[O-])nn1CC(=O)NNC(=S)Nc1ccc([N+](=O)[O-])cc1 | -37* | 2 | 6 | 5 | 2
CCN(CC)c1ccc(/C=C/c2nc3ccccc3s2)cc1 | -32* | . | -66 | -20 | -41
Cc1cccc(S(=O)(=O)c2c(N)n(Cc3ccco3)c3nc4ccccc4nc23)c1 | 0 | -46 | 69* | 4 | 37*
CC(C)(C)OC(=O)NCCCC1=CC2=CC(=O)C(C)(OC(=O)C3CCCC3)C(=O)C2=CO1 (stereo unspecified) | -21 | . | 79* | . | 65*
COC(=O)CN1C(=S)N(c2ccc(OC)cc2)C(=O)/C1=C/c1ccc(N2CCOCC2)cc1 | -7 | -278 | -47 | 75* | -84
Cc1c(C=O)c(Cl)n(C)c(=O)c1C#N | -19 | -3 | 21 | -4 | 37*
Cc1nn(Cc2ccccc2)c(C)c1CNC(=O)[C@H](C)N=C1NS(=O)(=O)c2ccccc21 | . | -2 | 8 | . | -2
COCC1CCN(C(=O)CC2C(=O)NCCN2Cc2cccc(Oc3ccccc3)c2)CC1 (stereo unspecified) | -26* | 3 | 3 | . | 12
COc1ccc(C=C2NC(=S)NC2=O)cc1 | . | -2 | . | . | .
CCc1oc(C(=O)O)cc1CN(CC)CC | -1 | 0 | 2 | -9 | 9
SMILES | MEX-5 binding | eLon inh | GLD-1 RNA inh | EBV gp42 inh | BCLXL inh
CCCCC(Sc1nc(N)c(NC(=O)c2ccc(OCC)cc2)c(=O)[nH]1)C(=O)O (stereo unspecified) | -3 | -2 | 3 | -14 | 9
Nc1nccnc1C(=O)OCC(=O)NCCc1ccc(S(N)(=O)=O)cc1 | 0 | 10 | 27 | . | 35*
CC1=C(C(=O)OCc2ccccc2)C(c2ccccc2[N+](=O)[O-])NC(=O)N1C (stereo unspecified) | -39* | 3 | 10 | . | 12
CC1(C)CC(NS(=O)(=O)c2ccc(S(N)(=O)=O)cc2)CC(C)(C)N1 | -8 | 10 | 89* | . | 97*
CC(=O)Nc1ccc(NC(=O)CCSCCc2ccccn2)cc1 | -1 | 4 | 5 | 2 | 1
Cc1cc2cc(CNC(=O)NC3CCCCC3)ccc2n1C | 2 | -12 | 6 | -9 | 6
COc1ccc(C=NNc2nc3ccccc3s2)cc1 | . | 11 | . | . | .
CC(OC(=O)c1ccc(S(C)(=O)=O)c([N+](=O)[O-])c1)C(=O)NC1C2CC3CC(C2)CC1C3 (stereo unspecified) | . | 1 | . | . | .
CCCN(C(=O)c1ccco1)c1nnc(-c2ccccc2C)s1 | -1 | 6 | 6 | -8 | -1
Cc1nnc(N2C(=O)C(O)=C(C(=O)c3ccco3)C2c2ccc(F)cc2)s1 (stereo unspecified) | -27* | 9 | 45* | 76* | 33*
CCC(C)c1ccc(NC(=O)NCCN2CCCCC2)cc1 (stereo unspecified) | 1 | 0 | 2 | . | 0
CCOC(=O)c1c(NC(=O)COC(=O)c2cc(OC)c(OC)cc2[N+](=O)[O-])sc(C)c1C | -1 | -7 | 3 | 4 | 2
CCn1cc(C(=O)N[C@@H](CCSC)C(=O)NCCCN2CCOCC2)c(=O)c2cc3c(cc21)OCO3 | 1 | -5 | -3 | . | -1
Cc1ccccc1C(=O)Nc1ccc2c(C#N)c3nc4ccccc4nc3n2c1 | 2 | 9 | 13 | 112* | 42*
CC(=Nc1ccc(Br)cc1)c1sc2ccccc2c1O | -30* | -71 | -77 | 20 | 3
Cc1noc(NS(=O)(=O)c2ccc(NC(=O)c3ccccc3NS(=O)(=O)c3ccc(F)cc3)cc2)c1C | . | 4 | 3 | . | .
CCOC(=O)N1CCN(CC(=O)c2ccc(O)c(C)c2O)CC1 | -3 | 3 | 0 | . | 9
O=C1C(=Cc2cccn2-c2ccc(O)cc2)C(=O)c2ccccc21 | 0 | 11 | 61* | 82* | 169*
COc1cc(C[C@@H](C)[C@@H](C)Cc2ccc(O)c(OC)c2)ccc1O | . | 2 | 11 | . | .
C/C=C/c1cccc(-c2nc(C(=O)N3CCCCC3)cc3c2[C@@H](CCO)N(C(=O)NC(C)C)C3)c1 | . | 2 | . | . | .
COc1ccccc1N1N=C(C(=O)c2ccccc2)C2C(=O)N(c3ccc(Br)cc3)C(=O)C21 (stereo unspecified) | ? | 0 | -5 | 17 | -4
CC(=O)CC1(C)OC(N)=C(C#N)C1(C#N)C#N (stereo unspecified) | -1 | 8 | 57* | . | 45*
CC1(C)Cc2c(C#N)c(N)n(-c3ccccc3)c(=S)c2CO1 | -5 | -4 | 11 | -8 | 9
